Assay outcomes: PubChem BioAssay, NMMLSC
Efflux pump mplx – inhibitors of Candida efflux pumps in yeast, primary screen, S. cerevisiae, Nile Red, multiplex; 0.44% of 330,000 active; inhibition, % at 10 µM; S. cerevisiae Candida pump triplex;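 active = plate passing quality check with inhibition over a set limit, or well fluorescence over plate mean plus 4 SD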;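 note: Nile Red retained in pooled yeast measured as flow cytometry median fluorescence; higher means more Nile Red kept so more efflux inhibition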
AGP1-GFP MLPCN – modulators of AGP1-GFP expression in yeast TOR pathway, primary screen, cell-based, multiplex flow cytometry, S. cerevisiae, MLPCN library. 3 h; GFP as percent of DMSO wells. GFP response vs DMSO, % at 10 µM. 0.02% of 320,000 active. AID 2066, 2009;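 active = GFP response relative to DMSO above a set limit, near screen average plus 3 SD, cut at about 150% in these data; inconclusive = fewer than 70 cells counted for the yeast strain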;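 note: median GFP channel fluorescence of the gated AGP1 strain per well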
RPL19A-GFP yeast – RPL19A-GFP expression modulators in yeast, primary screen, cell-based, S. cerevisiae, multiplex flow cytometry, MLPCN | S. cerevisiae RPL19A-GFP strain, 3 h; stronger effect = lower value | percent response vs DMSO, % at 10 µM | 0.3% of 330,000 active;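 active = percent response vs DMSO below 50%; inconclusive = fewer than 70 events counted for the yeast strain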;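 note: median channel GFP fluorescence of the barcoded RPL19A-GFP strain; lower means less RPL19A-GFP as with rapamycin TOR inhibition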
MEP2 TOR yeast – modulators of MEP2-GFP levels in yeast, primary screen, S. cerevisiae, multiplex flow cytometry, MLPCN library | S. cerevisiae MEP2-GFP strain, 3 h; 100% = DMSO control level | GFP response vs DMSO, % at 10 µM | 0.51% of 330,000 active | AID 2016, 2009;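 active = GFP response versus DMSO above a set limit, roughly screen mean plus 3 SD, cut at about 180% in these data; inconclusive = fewer than 70 cells counted for a yeast strain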;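 note: median GFP fluorescence of the barcode-gated MEP2-GFP cells per well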
LAP4 TOR yeast – modulators of LAP4-GFP expression in yeast, primary screen, S. cerevisiae, multiplex flow cytometry, MLPCN library; 3 h; median GFP as percent of DMSO wells; GFP response vs DMSO, % at 10 µM; 0.34% of 320,000 active; AID 2023, 2009;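 active = GFP response vs DMSO above a set limit, about the screen mean plus 3 SD, cut at about 150% in these data; inconclusive = under 70 cell events counted for the yeast strain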
CIT2-GFP yeast – modulators of CIT2-GFP expression in yeast, primary screen, S. cerevisiae, GFP fusion, multiplex flow cytometry, MLPCN library; S. cerevisiae CIT2-GFP strain, 3 h; 100 means same as DMSO wells; AID 2029, 2009; 0.065% of 320,000 active; GFP response vs DMSO, % at 10 µM;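 active = GFP response relative to DMSO above a set limit, near the screen mean plus 3 SD, cut at about 150% in these data; inconclusive = Fewer than 70 cells measured for a yeast strain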;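 note: ratio of well median GFP fluorescence to mean of DMSO wells on the plate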
A number is an active result; - = inactive; ? = inconclusive; . = no result shown; [ ] = dose if it differs, or a comment. A selection: hits, their analogues and other compounds. The true share with any hit is near 1.3%.

SMILES	Efflux pump mplx	AGP1-GFP MLPCN	RPL19A-GFP yeast	MEP2 TOR yeast	LAP4 TOR yeast	CIT2-GFP yeast
COc1cccc(NC(=O)CN(C)C(C)C(=O)N2CCCC2)c1 (configuration not stated)	-	-	-	-	-	-
NCCCn1c(C(=O)c2ccc(Cl)cc2)c2ccc([N+](=O)[O-])cc2[n+]1[O-]	-	-	-	-	-	-
O=S(=O)(Nc1cccc2cn[nH]c12)c1ccc(F)cc1	-	-	-	-	-	-
Cc1cc(C)nc(NS(=O)(=O)c2ccc(NC(=O)CSc3ncn[nH]3)cc2)n1	-	-	-	-	-	-
O=[N+]([O-])c1ccc(N2N=C(c3ccccc3)CC2c2ccccc2O)cc1 (configuration not stated)	-	-	-	299[may fluoresce violet]	-	?
Clc1ccc(CSc2nnc(-c3ccncc3)o2)cc1	-	-	-	179.1[may fluoresce violet]	-	?
O=C(N/N=C/c1ccccc1[N+](=O)[O-])c1ccc2c(c1)OCCO2	-	-	46[may fluoresce violet]	430[may fluoresce violet]	-	?
CCOC(=O)C1=C(N)OC2=C(C(=O)CCC2)C1c1cccnc1 (configuration not stated)	-	?	.	295[may fluoresce violet]	-	?
CN(C)/C=C/C(=O)/C=C/c1cn(-c2ncc(C(F)(F)F)cc2Cl)c2ccccc12	-	?	41.5[may fluoresce violet]	232.3[may fluoresce violet]	-	?
Cc1ccccc1OCCNc1cc(N2CCCCC2)ccc1[N+](=O)[O-]	-	-	-	-	-	-
O=C(O)c1ccc(S(=O)(=O)c2ccc3c(c2)C(=O)N(c2ccc(Br)cc2)C3=O)cc1	-	-	-	-	-	-
O=[N+]([O-])/C=C/c1cn(Cc2ccccc2)c2ccccc12	-	-	-	-	178	-
Cc1ccc(/C=C2\SC(=S)N(NS(=O)(=O)c3ccc(C)cc3)C2=O)cc1	-	-	-	-	-	-
CSc1nc2ccc(S(=O)(=O)N3CCCC3)cc2s1	-	-	-	-	177	-
NC1=NC[C@@H](Cc2ccc(O)cc2)N1CCc1cc(C(F)(F)F)cc(C(F)(F)F)c1	-	-	-	-	-	-
COc1ccc(-c2cc(C)no2)cc1S(=O)(=O)Nc1cccc(CN2CCCC2)c1	-	-	-	-	-	-
O=C(CSc1ccc(Cl)cc1)Nc1cccc(-c2nc3ccccc3[nH]2)c1	-	-	-	188	-	-
CCCn1c(=N)c(C(=O)NC2CCCC2)cc2c(=O)n3cccc(C)c3nc21	-	-	43	345	-	-
Cc1cc(OC(C)C(=O)Nc2ccncc2)ccc1Cl (configuration not stated)	-	-	-	-	-	-
COc1ccc(-c2[nH]ncc2N=Nc2cc(C)cc(C)c2)cc1	-	-	-	-	-	-
COc1ccccc1CNC(=O)C1CCN(S(=O)(=O)c2ccc(N3CCCC3=O)cc2)CC1	-	-	-	-	-	-
CC(=O)Nc1ccc(S(=O)(=O)N2CCN(C)CC2)cc1	-	-	-	210.4[may fluoresce violet]	-	?
CCN(CC(=O)Nc1ccccc1OC)C(=O)CCOc1ccc(C(C)(C)C)cc1	-	-	-	-	-	-
O=C(Nc1ccc(Br)cc1)C1C2C=CC3(O2)C1C(=O)N(CCN1CCOCC1)C3C(=O)NC1CCCCC1 (configuration not stated)	-	-	-	437.9[may fluoresce violet]	-	?
O=C(Cn1cc(/C=C\[N+](=O)[O-])c2ccccc21)Nc1ccccc1	-	-	-	-	-	-
Cc1ccccc1NC(=O)N1CCNC(=O)C1CC(=O)Nc1cc(Cl)ccc1Cl (configuration not stated)	-	-	-	-	-	159[may fluoresce green]
CCOc1ccc(N(CC(=O)OC)S(=O)(=O)c2ccc(OC)c(OC)c2)cc1	-	.	-	205.4[may fluoresce violet]	-	?
O=C1C2=C(NC(=S)NC2c2ccc(Cl)cc2)NC(c2ccc(Cl)cc2)N1c1ccc(Cl)cc1 (configuration not stated)	-	?	-	391.2[may fluoresce violet]	?	?
